# Assay results taken from PubChem BioAssay (NCATS).
# Unmarked numbers belong to inactive results. Active and inactive are the calls of the source. Calls come from the whole dose curve; as a rule, active = well fitted cell-killing curve with a large enough effect; inconclusive = small, poorly fitted or top-dose-only effect; inactive = flat fitted curve, though single readings scatter.
# Experiment: Cell Viability - LYMP1-002 - Assay at 24 hr (AID 993)
# Conditions: LYMP1-002 lymphoblastoid cells viability; series mostly up to 92.2 µM; activity change, negative = cytotoxicity: at the top concentration
# From the text: NIH Chemical Genomics Center [NCGC]
# NIH Molecular Libraries Screening Centers Network [MLSCN]
# National Institutes of Environmental Health Sciences [NIEHS]
# National Toxicology Program [NTP]
# We have developed a 1536-well cell-based assay for quantitative high throughput screening (qHTS) against a number of cell lines to determine in vitro cytotoxicity of small molecules. This particular assay uses a human lymphoblastoid cell line (LYMP1-002) purchased from Coriell Institute for Medical Research.
# NCGC Assay Protocol Summary:
# The CellTiter-Glo luminescent cell viability assay (Promega) is a homogeneous method to measure the number of viable cells in culture. The end point readout of this assay is based on quantitation of intracellular ATP, an indicator of metabolic activity, using the luciferase reaction. Luciferase catalyzes the oxidation of beetle Luciferin to oxyluciferin and light in the presence of ATP. The luminescent signal is proportional to amount of ATP present.
# Using the CellTiter-Glo luminescent cell viability assay, the amount of cellular ATP was measured in the lymphoblastoid cell line with complete culture medium following compound treatment for 24 hours. The assay was performed in opaque white Kalypsys 1536-well plates. In the screen, tetraoctylammonium bromide was used as positive control. Library compounds were measured for their ability to cause acute toxicity in the cell line, as reflected by a decrease in intracellular ATP levels, in a concentration-dependent manner. […] AC50 values were determined from concentration-response data modeled with the standard Hill equation.
# qHTS protocol for CellTiter Glo lymphoblastoid cellular assay
# [Step] [Parameter] [Value] [Description]
# 1. Reagent; 5 uL; 2500 lymphoblastoid cells/well
# 2. Time; 5 hr; 37 C incubation
# 4. Controls; 23 nL; Tetraoctylammonium bromide 6.4pM to 92 uM
# 5. Time; 24 hr; 37 C incubation
# 6. Reagent; 5 uL; CellTiter Glo reagent
# 7. Time; 30 min; Room Temperature
# 8. Detection; Luminescence; Viewlux plate reader
# Keywords: cell viability, cytotoxicity, lymphoblastoid cell line, luminescence, NTPHTS, NTPHTS_NCGC, NIEHS, DSSTox, MLSMR, MLSCN, NIH Roadmap, qHTS, NCGC
# % is set by controls: 0 for no effect and ±100 for the full control effect.
Compound,Potency,"activity change, negative = cytotoxicity"
CC(C)(C)OO,inactive,
CCCC(=O)Cl,,-0.819%
Nc1ccccc1Cl,,-0.106%
COC(=O)NC(=S)Nc1ccccc1NC(=S)NC(=O)OC,,-3.52%
N#CCCCl,inactive,
C[N+](C)(C)Cc1ccccc1,,2.45%
Cc1ccccc1N,inactive,
CC(C)(C)OOC(C)(C)C,,0.65%
c1nc[nH]n1,,3.51%
Clc1nc(Cl)nc(Nc2ccccc2Cl)n1,,-6.14%
CCOc1ccc(N)cc1,,-4.03%
CCN(CC)c1ccccc1,,-2.41%
Clc1cc(Cl)c(-c2cc(Cl)c(Cl)cc2Cl)cc1Cl,,-3.51%
Cc1ccc([N+](=O)[O-])cc1C,,-0.96%
OCC(Br)CBr (stereo not given),,1.19%
Cc1ccc(O)c(C)c1,,4.66%
O=C(O)COc1ccc(Cl)cc1Cl,inactive,
C=CCc1ccc(OC)cc1,,-2.72%
Brc1ccc(Oc2cc(Br)c(Br)cc2Br)c(Br)c1,inactive,
c1ccc(N=Nc2ccccc2)cc1,,-1.53%

Compound,Potency,"activity change, negative = cytotoxicity"
C/C=C/c1ccc2c(c1)OCO2,,3.35%
BrCCBr,,8.49%
Cc1cccc(C#N)c1,,-10.3%
Clc1cccc(C(Cl)(Cl)Cl)n1,,-3.5%
CC(Cl)Cl,,4.2%
CCOP(=S)(OCC)Oc1ccc([N+](=O)[O-])cc1,inactive,
C=CCc1ccc2c(c1)OCO2,,0.972%
c1ccc(-c2ccccc2)cc1,,-0.319%
[O-][Br+2]([O-])O,inactive,
Oc1ccc(Cl)cc1Cl,,0.947%
CCC[CH2][Sn]([Cl])([Cl])[Cl],,-0.0263%
O=C(Cl)/C=C/C(=O)Cl,,1.36%
C=CC(N)=O,inactive,
Cc1ccc2ccccc2c1,,0.59%
COC1=CC(=O)OC(CCc2ccccc2)C1 (stereo not given),,-2.32%
CCCOC(=O)c1ccccc1C(=O)OCCC,,2.91%
C=CC(=O)OCC,,3.28%
c1ccc2c(c1)CCCC2,,-1.15%
COc1ccc(C=O)cc1OC,,-1.4%
CCCCCCCC(=O)Cl,,-3.06%
